Data as given in PubChem BioAssay AID624330 (Southern Research Specialized Biocontainment Screening …, 2012).
In all, about 340,000 compounds went through this assay and about 2,100 (0.62%) were called active.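 Rule for the calls: active = first-screen hits whose inhibition reached a set limit at any dose in the follow-up dose series; inconclusive = inhibition above the set first-screen limit but never retested; inactive = the rest.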 The list is a sample of the results. Potency and affinity values are given separately.

The compounds below were run against Rac GTPase-activating protein 1 (Homo sapiens) (UniProt Q9H0H5) (assay: MgcRacGAP GTPase-activating activity inhibitors, confirmation, biochemical, ADP Hunter fluorescence, primary and confirmatory (AID 624330;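 note: fluorescence reports GDP produced by GAP-driven GTP hydrolysis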)). Conditions: MgcRacGAP-stimulated Rac1 GTP hydrolysis, at 30 µM, active compounds read high, GST-tagged Rac1 F28L mutant substrate.
Sequence of Rac GTPase-activating protein 1 (Homo sapiens) (Q9H0H5 whole entry, looked up): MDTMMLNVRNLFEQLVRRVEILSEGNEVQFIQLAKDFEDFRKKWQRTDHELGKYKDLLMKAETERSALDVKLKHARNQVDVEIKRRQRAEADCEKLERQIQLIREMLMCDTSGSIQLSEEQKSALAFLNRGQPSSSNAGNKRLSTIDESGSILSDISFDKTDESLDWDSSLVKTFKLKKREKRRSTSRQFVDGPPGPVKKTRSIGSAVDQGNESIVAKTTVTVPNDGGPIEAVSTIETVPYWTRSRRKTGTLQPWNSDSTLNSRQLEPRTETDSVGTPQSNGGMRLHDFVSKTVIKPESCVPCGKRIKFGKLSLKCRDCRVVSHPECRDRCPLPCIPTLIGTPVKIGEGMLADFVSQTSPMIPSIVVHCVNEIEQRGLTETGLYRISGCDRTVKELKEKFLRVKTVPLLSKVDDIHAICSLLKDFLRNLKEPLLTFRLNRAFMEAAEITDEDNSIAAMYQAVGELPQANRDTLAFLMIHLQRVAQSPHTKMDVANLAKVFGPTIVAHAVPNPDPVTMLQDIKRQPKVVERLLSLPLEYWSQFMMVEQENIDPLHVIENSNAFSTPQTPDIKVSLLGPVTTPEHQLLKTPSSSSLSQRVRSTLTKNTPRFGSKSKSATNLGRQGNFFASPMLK

inhibition, inactive:
CCCCC[C@H]1CN(Cc2ccccc2)C(=O)[C@@H]1CC(=O)NCc1ccccc1 8.29%
Cc1cccc(OCC(=O)Nc2nnc(S(=O)(=O)N3CCCCCC3)s2)c1 9.88%
Cc1[nH]c(C)c(S(=O)(=O)NCc2ccco2)c1C(=O)N1CCCCC1 16.2%
COc1ccccc1NC(=O)c1ccc[n+]([O-])c1 4.42%
Cc1cc(F)ccc1S(=O)(=O)Nc1ncnc2sccc12 -6.18%
COc1ccc(CNC(=O)O[C@@H]2C[C@H]3C(=O)N(c4ccccc4)C(=O)[C@H]3[C@@]3(CN(S(=O)(=O)c4ccc(C)cc4)C[C@H]3C)[C@@H]2O)cc1OC 13.3%
Cc1cn([C@@H](CCCCNC(=O)OC(C)(C)C)C(=O)NCCCCCCCCCCC(=O)N2CCN(C(=O)OC(C)(C)C)CC2)nn1 3.56%
CCN(CC)c1ccc(NC(=O)COC(=O)CSc2ccc(Br)cc2C)cc1 7.43%
Cc1ccccc1SCC(=O)OCC(=O)NCCNC(=O)COC(=O)CSc1ccccc1C 2.21%
O=C(Cn1ccc(C(F)(F)F)n1)N=Nc1c(O)[nH]c2ccccc12 4.76%
CCc1ccc(S(=O)(=O)NCCc2cn3cccc(C)c3n2)s1 4.85%
Cc1ccc(O)c(N=Cc2ccc(C)s2)c1 -11.5%
Oc1c(C=Nc2ccc(Cl)cn2)sc2ccccc12 8.33%
O=[N+]([O-])c1ccc(O)c(N=Cc2sc3ccccc3c2O)c1 27.9%
COc1ccc(N=Cc2sc3ccccc3c2Cl)cc1 11%
CN(C)C(=O)CSc1nc(-c2ccccc2)c(-c2ccccc2)o1 2.82%
O=C(Nc1ccc2c(c1)OCCO2)c1ccc(Br)c(S(=O)(=O)N2CCOCC2)c1 -4.87%
O=C(Oc1ccc(OC(=O)c2ccncc2)cc1)c1ccncc1 5.17%
COc1ccc(C(=O)Oc2ccc3c(c2)OCO3)cc1OC 7.69%
COc1ccc(OC(=O)c2ccc(OC)c(S(=O)(=O)N3CCOCC3)c2)cc1 22.8%
COc1ccc(CCN2C(=O)c3ccccc3NC2c2cc(Cl)c(O)c(OC)c2)cc1 (stereo unspecified) 7.25%
COC(=O)c1c(NC(=O)CC2SC(N)=NC2=O)sc(C)c1C (stereo unspecified) -4.36%
Nc1cc2c(cc1Cl)N(Cc1ccccc1)C(=O)CO2 4.01%
Cc1cc2c(NCC(C)O)ncnc2s1 (stereo unspecified) 8.37%
CSCC(=O)N1CCCC(N2CCN(c3ccc(F)cc3)CC2)C1 (stereo unspecified) 15.7%
Cc1ccccc1OCC(=O)Nc1ccc(N2CCN(C(=O)c3ccco3)CC2)cc1 10.3%
COc1ccc(CCNC(=O)COC(=O)c2cc(OC)c(OC)cc2OC)cc1OC 7.3%
C=CCOc1ccc(Cl)cc1CNCCCN1CCOCC1 1.5%
C=CCc1cc(Cl)ccc1OCCCNC(C)C 23.5%
C=CCc1ccccc1OCCn1ccnc1 9.27%
C=CCc1cc(C)ccc1OCCn1ccnc1 17.7%
C=CCc1cc(Cl)ccc1OCCOCCN(C)C 22%
C=CCc1cc(Cl)ccc1OCCNCCOC 10.8%
C=CCc1cc(C)ccc1OCCOCCn1ccnc1 15.9%
C=CCc1cc(Cl)ccc1OCCCn1ccnc1 19.6%
COc1ccc(NC(=O)N2CCN(S(=O)(=O)c3ccc(F)cc3)CC2)c(OC)c1 7.35%
CCCCCCCNC(=O)C1(CC2CC(c3ccc(Cl)cc3)=NO2)CCN(C(=O)CCCCCBr)CC1 (stereo unspecified) 3.79%
COc1ccc2cc(CN(CC3COCCO3)S(=O)(=O)c3ccccc3)c(=O)[nH]c2c1 (stereo unspecified) -14.3%
Cc1onc(-c2ccccc2)c1C(=O)N/N=C/c1ccco1 4.91%
N#Cc1ccc(NC(=O)Cn2c3[n+](c4ccc(C(F)(F)F)cc42)CCCCC3)cc1 -1.69%
CNc1nc(-c2ccc3c(c2)CCN3C(=O)c2ccccc2C)cs1 10.3%
COc1ccc(-c2cc(C(=O)Nc3cccnc3Cl)no2)cc1 9.21%
C=CCn1ccc2c([N+](=O)[O-])cccc2c1=O 8.97%
COCCNC(=O)c1ccccc1NC(=O)c1ccccc1N(C)S(=O)(=O)c1ccc(C)cc1 3.63%
CC1CCCN(C(=O)c2cc(S(=O)(=O)N3CCCCC3)c[nH]2)C1 (stereo unspecified) -0.16%
CCCc1nc(NCc2ccccc2)c(C#N)c2c1CCCC2 8.86%
Cc1c(NC(=O)c2ccc(S(=O)(=O)N3CC(C)OC(C)C3)cc2)c(=O)n(-c2ccccc2)n1C (stereo unspecified) 4.26%
COc1ccc(NC(=O)CCC(=O)c2ccc(C(C)C)cc2)cc1 12.2%
COc1ccc(C(=O)CCC(=O)Nc2cccc(Cl)c2)cc1 4.1%
CCOc1ccccc1N1CCN(CC(=O)Nc2ccnn2C2CCCC2)CC1 5.05%
CN(C(=O)CSc1nc2scc(-c3ccccc3)c2c(=O)[nH]1)c1ccccc1 6.96%
O=C1c2ccccc2CN2C(=O)c3ccccc3CN12 3.55%
CC(C)CCN1CCN(C/C=C/c2ccco2)CC1CCO (stereo unspecified) 14.2%
COc1ccc(/C=C/CN2CCN(CC(C)C)C(CCO)C2)cc1 (stereo unspecified) 5.86%
Cc1ccc(CN2CCN(C/C=C/c3ccc(F)cc3)CC2CCO)o1 (stereo unspecified) 7.9%
COc1ccccc1/C=C/CN1CCN(Cc2ccc(C)o2)C(CCO)C1 (stereo unspecified) 11%
CC(C)(C)c1ccc(OC(=O)c2ccc3snnc3c2)cc1 4.25%
CC(=O)N/C(=C\c1ccccc1)C(=O)OCC(=O)NC(=O)c1ccccc1 5.8%
CC(OC(=O)C1CC(=O)N(Cc2ccco2)C1)C(=O)Nc1cccc(C#N)c1 (stereo unspecified) 6.14%
O=C(CN(C(=O)c1csnn1)c1ccc(F)cc1)NCCc1ccccc1 7.07%
COc1ccc(C(O)Cc2nccn2C)cc1 (stereo unspecified) 2.89%
Cc1cccc(-n2cnc(C(=O)O)c2)n1 4.99%
CC(=O)Nc1ccc(NC(=O)c2ccnn2C)cc1 3.95%
Cn1nccc1C(=O)Nc1ccc(Cl)cc1 -1.74%
C=CCN(C(=O)c1csnn1)C(C(=O)NC1CCCC1)c1ccc(F)cc1 (stereo unspecified) 5.68%
COC(=O)C[C@@H]1C[C@H]2c3cc(N(C)C)ccc3O[C@H]2[C@H](CO)O1 18.6%
COc1ccccc1CNC(=O)C[C@@H]1C[C@H]2c3cc(NC(=O)c4ccc5c(c4)OCO5)ccc3O[C@H]2[C@@H](CO)O1 13.4%
O=C1CN(S(=O)(=O)c2cccc(Cl)c2Cl)c2ccccc2N1 4.66%
COc1cc([N+](=O)[O-])ccc1NC(=O)CCN1C(=O)C2C3CCC(C3)C2C1=O (stereo unspecified) 6.61%
O=C(Cc1ccccc1)Nc1ccc(N2CCCCC2)cc1 1.26%
S=C(NCc1ccco1)Nc1ccc(Oc2ccccc2)cc1 1.09%
COc1ccc(C)cc1NC(=O)CNCc1cccs1 0.81%
O=C(CNCc1cccs1)Nc1ccc(S(=O)(=O)N2CCCCC2)cc1 14.5%
CC(=O)c1ccc(NC(=O)CNCc2cccs2)cc1 28.6%
O=C(CNC(=O)c1ccco1)Nc1ccc(N2CCCCCC2)cc1 30.4%
O=C(NCc1ccco1)c1ccc(Oc2ccccc2)cc1 1.55%
COc1ccc(NC(=O)Cc2cccs2)c(OC)c1 8.99%
CCCOC(=O)C(C)n1cnc2scc(-c3ccc(C)cc3)c2c1=O (stereo unspecified) 8.26%
N#CC(=C(O)CN1CCN(c2ccccc2F)CC1)c1nc(-c2ccccc2)cs1 6.97%
CCOC(=O)CSc1nc2ccc(N3CCOCC3)cc2c(=O)n1Cc1ccccc1 1.81%
O=C1NCC(NC(=O)C(F)(F)F)c2cc3c(cc21)OCO3 (stereo unspecified) -0.85%
CCN1C(=O)[C@H]2[C@H]3CN=C(SCc4ccccc4)N3[C@@](C)(C(=O)OC)[C@H]2C1=O 13.1%
Cc1ccc(C(=O)c2c(NC(=O)CSc3nnc(N)s3)sc3c2CCCC3)cc1 -2.45%
CCOC(=O)N1CCN(CC(=O)Nc2ccc(Oc3ccccc3)cc2)CC1 5.48%
CCN(CC)C(=O)C(=O)Nc1ccc(Oc2ccccc2)cc1 2.61%
Cc1ccc(-c2nc3cnccn3c2Nc2ccc3c(c2)OCCO3)o1 12.5%
O=C(O)c1cccc(-n2cccc2/C=C\[N+](=O)[O-])c1 26.7%
COc1ccc(-n2cccc2C=O)cc1 4.9%
CN(C)c1ccc(-n2cccc2/C=N/n2cnnc2)cc1 9.83%
CCOc1ccc(-n2cccc2C=O)cc1 4.88%
CC(=O)NC(Cc1ccccc1C)C(=O)NC1CCN(c2nnnn2-c2ccccc2)CC1 (stereo unspecified) 3.78%
C#CCO[C@@H]1C[C@H](n2ccc(NC(=O)c3ccccc3)nc2=O)O[C@@H]1CO 7.23%
CSc1ncccc1C(=O)N1CCCC(N2CCN(c3ccccc3C)CC2)C1 (stereo unspecified) 10.5%
O=C(NC(c1ccccc1)c1ccccc1)C1CCCN(S(=O)(=O)c2cnc[nH]2)C1 (stereo unspecified) 1.47%
C=CCc1ccc(OCCOCCN(C)C)c(OC)c1 11.5%
C=CCc1ccc(OCCOCCNCCOC)c(OC)c1 8.29%
